Cav32 inh: Cav3.2 calcium influx blockers – cell-based, Fluo-4 calcium fluorescence, FDSS, MLSMR library, primary screen | Voltage-dependent T-type calcium channel subunit alpha-1H (Homo sapiens), O95180 | Cav3.2-expressing cells; hits give low values | B-score at 10 µM | 100,000 compounds, 4% hits | AID 449739, 2010;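 active means single-dose well whose peak fluorescence ratio is a statistical outlier from its plate by either plate-standardised score or position-corrected B-score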
CYP2C9 inh: blockers of cytochrome P450 2C9 activity – biochemical, luminescence, ADME assay, primary screen; P11712; CYP2C9 Supersomes, luciferin-H conversion; inhibition, % at 5 µM; 96,000 compounds, 20% hits; AID 777, 2007;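 active means blocking of liver enzyme CYP2C9 beyond about 50% at 5 µM, limit read from the data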
Target sequence (P11712 whole entry, looked up): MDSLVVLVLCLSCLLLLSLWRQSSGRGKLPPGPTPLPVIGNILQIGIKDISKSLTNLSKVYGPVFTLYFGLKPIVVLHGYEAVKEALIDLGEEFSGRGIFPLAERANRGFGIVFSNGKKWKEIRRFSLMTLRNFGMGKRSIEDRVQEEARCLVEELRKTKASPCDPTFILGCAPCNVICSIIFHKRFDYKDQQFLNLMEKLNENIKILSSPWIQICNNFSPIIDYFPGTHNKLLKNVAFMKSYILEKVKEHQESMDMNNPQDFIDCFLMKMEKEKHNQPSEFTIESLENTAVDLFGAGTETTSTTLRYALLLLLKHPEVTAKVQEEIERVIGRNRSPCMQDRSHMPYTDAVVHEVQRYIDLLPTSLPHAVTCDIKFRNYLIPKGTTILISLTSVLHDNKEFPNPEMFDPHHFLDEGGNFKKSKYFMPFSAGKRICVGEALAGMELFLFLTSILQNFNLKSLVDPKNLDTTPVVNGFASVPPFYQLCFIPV
CYP2C9 act: human CYP2C9 activators, primary screen, biochemical, luminescence; recombinant CYP2C9, luciferin-H conversion; hits give high values; factor 1 = untreated enzyme, 0 = blocked; activation factor at 5 µM; 96,000 compounds, 1.4% hits;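 active means activation factor of 2 or more for CYP2C9 at a 5 µM dose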;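 further: 0 = sulfaphenazole-blocked wells and 1 = vehicle-only wells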
CYP2C19 inh: blockers of cytochrome P450 2C19 activity – biochemical, luminescence, ADME assay, primary screen; 96,000 compounds, 21% hits; inhibition, % at 5 µM; CYP2C19 Supersomes, luciferin-H EGE luminescence, 30 min; P33261;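 active means CYP2C19 inhibition above a set limit at 5 µM in the primary screen, cut at about 50% in these data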;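 further: plate controls were negative control wells for no effect and 2.5 mM tranylcypromine positive control for full effect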
CYP2C19 activ: human CYP2C19 activators, primary screen, biochemical, luminescence | recombinant CYP2C19, luciferin-H EGE luminescence; hits give high values; 0 = fully inhibited enzyme, 1 = untreated enzyme | Cytochrome P450 2C19 (Homo sapiens), P33261 | AID 1025, 2008 | activation factor at 5 µM | 96,000 tested, under 10 active;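 active means activation factor of at least 2 at 5 µM in the primary screen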;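 further: 0 = wells with 2.5 mM tranylcypromine and 1 = vehicle-only wells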
An asterisk follows results filed as active; x = not tested or not shown. Rows were chosen to be rich in hits. Some 27% of all compounds tested hit in one or more screens of this group.

SMILES	Cav32 inh	CYP2C9 inh	CYP2C9 act	CYP2C19 inh	CYP2C19 activ
CC1=C(C(=O)OC(C)C)C(c2coc3ccccc3c2=O)C2=C(CCCC2=O)N1 (stereo not given)	0.31	62*	0.4	46	0.5
CC1CCN(CC(=O)Nc2ccccc2C#N)CC1	0.37	31	0.7	75*	0.2
O=C(N1CCOCC1)C12CC3CC(C1)CC(c1ccccc1)(C3)C2	0.34	37	0.6	45	0.5
CCCCOc1cccc(C(=O)N(Cc2ccco2)C2CCS(=O)(=O)C2)c1 (stereo not given)	-0.099	82*	0.2	46	0.5
COC(=O)c1c(-c2ccc(C)cc2)csc1NC(=O)Cc1ccc(OC)c(OC)c1	x	72*	0.3	35	0.7
c1ccc2c(c1)c1ccccc1n1c(-c3ccc4c(c3)OCO4)nnc21	-0.28	6	0.9	2	1
CCn1c(SCc2ccccc2)nnc1-c1cccs1	-0.47	x	x	x	x
CC1Cc2ccccc2N1C(=O)Cn1nnc(-c2ccccc2NC(=O)C2CCC2)n1 (stereo not given)	-2.1	x	x	x	x
Cn1cccc1/C=C1\SC(=O)N(CC(=O)Nc2ccc(Cl)cc2)C1=O	0.22	36	0.6	22	0.8
N#Cc1c(-c2ccccc2Cl)cc(C2CC2)nc1N	-0.48	-53	1.5	74*	0.3
CCN(CC)S(=O)(=O)c1ccc(-c2nnc(SCC(=O)Nc3ccc(OC)cc3)o2)cc1	0.91	x	x	x	x
C#Cc1ccc([C@H]2C=C(C(=O)NCc3nc4ccccc4[nH]3)O[C@@H](OCC)[C@@H]2CCCO)cc1	-1.4	x	x	x	x
CCOC(=O)C1CCCN(C(=O)C2CCN(S(=O)(=O)c3cnc[nH]3)CC2)C1 (stereo not given)	0.64	87*	0.1	-2	1
OCC(Cc1ccc2c(c1)OCO2)C(CO)Cc1ccc2c(c1)OCO2 (stereo not given)	-0.68	x	x	x	x
O=C(CSc1nnc(-c2cccnc2)o1)c1cc2ccccc2oc1=O	1	70*	0.3	0	1
CCCNc1cc(C)c(C#N)c2nc3ccccc3n12	2.4	x	x	x	x
CCOc1ccc(OCC)c(NS(=O)(=O)c2ccc3c(c2)CCN3C(=O)C2CCC2)c1	-0.84	79*	0.2	33	0.7
CCCCN(CCCC)C(=O)CSc1nnc2n(C)c(=O)c3c4c(sc3n12)CCCC4	-3.7	x	x	x	x
COc1ccc(CCNC(C)=O)cc1	0.95	-11	1.1	-5	1
C=CCN(CC=C)Cc1c(C)[nH]c2ccc(C(=O)OCC)cc2c1=O	0.27	18	0.8	14	0.9
NCCCC[C@H]1CNC(=O)C(=O)N1CCc1cccc2ccccc12	0.0058	x	x	x	x
COc1cccc(NC(=O)CNC(=O)c2ccc(F)cc2)c1	0.84	42	0.6	53*	0.5
COc1ccc2c(c1)CCC(C)N2S(=O)(=O)c1ccc(C2CNC(=O)C2)cc1 (stereo not given)	-0.96	x	x	x	x
O=C(CCc1nc2cccnc2n1Cc1ccccc1)NCCc1ccc(Cl)cc1	-7.2*	69*	0.3	71*	0.3
CCCc1cc(NCCCN2CCOCC2)n2c(nc3ccccc32)c1C#N	0.8	x	x	x	x
SMILES	Cav32 inh	CYP2C9 inh	CYP2C9 act	CYP2C19 inh	CYP2C19 activ
Cc1cc(C(F)F)nn1CC(=O)N1CCSCC1	-0.25	x	x	x	x
CCC(C)N1C(=O)CCC1C(=O)N1CCN(c2ccccc2F)CC1 (stereo not given)	-0.0055	-3	1	-2	1
O=C(O)CCc1ccc(S(=O)(=O)NCCc2ccccc2)cc1	0.74	2	1	-16	1.2
COC(=O)C1=C(C)N(Cc2ccc(C)cc2)C(=O)C1	0.22	17	0.8	41	0.6
CCCNc1nc2c(c(=O)[nH]c(=O)n2C)n1Cc1cccc(Br)c1	2.2	0	1	3	1
COc1cccc(C2C(C(=O)OCc3ccccc3)=C(C)Nc3ncnn32)c1OC (stereo not given)	-0.77	10	0.9	64*	0.4
COc1ccccc1C(=O)Nc1ccc(N2CCCCC2)cc1	-2.8	-282	3.8*	17	0.8
CCCC(=O)NC(c1ccco1)c1c(O)ccc2ccccc12 (stereo not given)	-1.3	90*	0.1	97*	0
Cc1cc(C)c(S(=O)(=O)Nc2ccc[nH]c2=O)c(C)c1	-0.49	-304	4*	85*	0.2
Cc1ccc(NCCc2ccc(C)nc2)cc1	0.32	22	0.8	96*	0
COc1ccc(NS(=O)(=O)c2ccc(OC)c3ccccc23)cn1	-1.5	85*	0.1	17	0.8
N#CCSc1nnc(COc2ccccc2)n1-c1ccccc1	1.9	x	x	x	x
Cc1ccc(S(=O)(=O)CC(=O)c2ccc(C(C)(C)C)cc2)cc1	-1.8	13	0.9	41	0.6
CCOc1ccc(NC(=O)c2nn(C)cc2Br)cc1	-0.87	-112	2.1*	13	0.9
OC(c1cccs1)(c1cccs1)C1C[N+]2(CF)CCC1CC2 (stereo not given)	1	-7	1.1	5	0.9
O=C(COC(=O)c1ccccn1)NCCCc1ccccc1	-0.29	16	0.8	38	0.6
Cc1ccc(/C(CSc2nccn2-c2ncc(C(F)(F)F)cc2Cl)=N\O)cc1	-6.2*	52*	0.5	56*	0.4
COc1cccc(-n2nnnc2SCC(=O)c2cc(OC)ccc2OC)c1	-0.035	23	0.8	11	0.9
Cc1cc2cc(CN(CCCO)S(=O)(=O)c3cccc4nsnc34)c(=O)[nH]c2cc1C	-2.5	93*	0.1	3	1
O=C(Nc1ncc(Cc2ccccc2Cl)s1)C1CCCO1 (stereo not given)	-1.9	x	x	x	x
CC1CN(S(=O)(=O)c2ccccc2)CC(C)O1 (stereo not given)	-0.012	0	1	34	0.7
COC(=O)C1=C(C)Nc2ncnn2C1c1ccc(OCc2ccccc2)cc1 (stereo not given)	-0.34	-1	1	-11	1.1
Cc1ccc(Nc2nc(CSc3nnnn3C)cs2)cc1	0.11	-177	2.8*	70*	0.3
CCN(CC)S(=O)(=O)c1ccc(C(=O)NCc2cccs2)cc1	1.7	53*	0.5	-8	1.1
CCCn1nnnc1NC(=O)c1cccs1	1.1	16	0.8	8	0.9
C=CCNC(=O)CN(c1ccccc1OCC)S(=O)(=O)c1ccc(C)cc1	2	68*	0.3	66*	0.3
COc1ccc(CN2CC(C(=O)NCCc3ccc(C)cc3)CC2=O)cc1 (stereo not given)	0.032	32	0.7	39	0.6

From PubChem
